Data as given in PubChem BioAssay AID1851 (National Center for Advancing Translational Sciences (NCATS), 2009).
About 5,100 (32%) of roughly 16,000 compounds were called active. Not shown: some 25% with an inconclusive outcome. The call rests on the fitted dose curve; in most records, active means well fitted curve in the direction sought with a large enough effect; inconclusive means small, poorly fitted or top-dose-only effect, or effect the other way; inactive means no such curve, though single readings can be large or run the other way. Some of the results follow.

Molecular target: Cytochrome P450 3A4 (Homo sapiens) (UniProt P08684)
Assay: Cytochrome panel assay with activity outcomes
Conditions: recombinant CYP, pro-luciferin dealkylation, luminescence, p450-cyp3a4; series mostly up to 57.1 µM; activity, negative = inhibition: at the top concentration
On the % scale 0 is the no-effect control and ±100 the full control effect.

Sequence of Cytochrome P450 3A4 (Homo sapiens) (P08684 whole entry, looked up): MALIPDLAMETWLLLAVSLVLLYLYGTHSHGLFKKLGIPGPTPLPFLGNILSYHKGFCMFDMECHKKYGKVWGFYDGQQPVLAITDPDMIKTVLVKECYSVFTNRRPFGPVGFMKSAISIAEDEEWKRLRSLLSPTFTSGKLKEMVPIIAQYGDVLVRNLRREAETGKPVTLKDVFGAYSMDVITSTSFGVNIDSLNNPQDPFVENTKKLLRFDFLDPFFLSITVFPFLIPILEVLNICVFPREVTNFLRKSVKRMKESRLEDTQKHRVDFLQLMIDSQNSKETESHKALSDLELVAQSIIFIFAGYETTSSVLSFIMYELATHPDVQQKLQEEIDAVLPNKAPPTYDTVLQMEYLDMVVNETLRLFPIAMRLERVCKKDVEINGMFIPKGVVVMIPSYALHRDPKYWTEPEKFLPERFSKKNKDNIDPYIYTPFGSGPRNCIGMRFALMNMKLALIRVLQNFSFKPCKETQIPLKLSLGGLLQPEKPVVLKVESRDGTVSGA

activity, negative = inhibition, inactive:
Cc1cc(C2(c3cc(C)c(O)c(C(=O)O)c3)OS(=O)(=O)c3ccccc32)cc(C(=O)O)c1O 5.57% [at 11.4 µM]
CN1CCCC[C@@H]1CCN1CCCCC1 -2.94% [at 11.4 µM]
Oc1cc(CN2COc3ccccc32)c(O)cc1CNC1CCCCC1 -5.1% [at 11.4 µM]
Cc1sc2ccccc2[n+]1CCC(C)S(=O)(=O)[O-] (stereo not drawn) 7.81%
COc1c(Cl)cc(Cl)cc1CNCCNCC(C)O (stereo not drawn) 15.3%
O=C(O)C1CCN(c2ncccn2)CC1 -12.1%
COc1ccc(-c2nc3cnc(N4CCN(C)CC4)nc3n(Cc3cccs3)c2=O)cc1 23.4%
C[C@@H](CNC(N)=O)NC(N)=O -2.29% [at 11.4 µM]
CO[C@@H]1COC(=O)CCC[C@@H](C)[C@H](OC)COC(=O)CCC[C@H]1C -19.8% [at 11.4 µM]
COc1ccc(C(=O)n2nc(-c3ccccc3)nc2SC)cc1 6.71%
O=C(COc1ccccc1)Nc1ccc(-c2nnc(-c3ccco3)o2)cc1 18.1%
Cc1ccc(NC(=O)NNC(=O)C2CC(c3cccnc3)=NO2)cc1 (stereo not drawn) 12.9%
CCOc1c2ccc(C(=O)NCCCCc3ccccc3)cc2nn1CC 18.3% [at 2.29 µM]
COc1ccc(C(=O)Oc2cc(/C=N/NS(=O)(=O)c3ccc(C)cc3)ccc2OC)cc1 -26% [at 2.29 µM]
CCC(=O)Nc1ccc(/C(C)=N\NS(=O)(=O)c2ccc(C)cc2)cc1 -25.1% [at 2.29 µM]
O=C(Nc1cccc(F)c1)/C(=C\c1ccco1)NC(=O)c1cccs1 -8.91% [at 2.29 µM]
CC(=O)NN1C(=O)c2ccc(Oc3cccc([N+](=O)[O-])c3)cc2C1=O -11.8%
Cc1ccc(SCc2nnc(NC(=O)c3ccccc3)s2)cc1 6.01%
CCOC(=O)c1cc(NC(=O)c2ccc(OC)cc2)c(=O)oc1-c1ccccc1 -32.3%
O=C(CSc1cccc2cccnc12)OCC(=O)c1ccccc1 10.1% [at 2.29 µM]
O=C(N/N=C1\CCCc2ccccc21)c1ccc([N+](=O)[O-])cc1Cl -11.3% [at 2.29 µM]
O=C(NCCCN1CCN(C2CCCCC2)CC1)Nc1ccccc1C(F)(F)F -2.67%
O=C(CCc1ccccc1)NNC(=O)c1ccco1 -9.25%
N=C(N)c1ccc(N=Nc2c(O)ccc3c2[nH]c2ccccc23)cc1 -6.87% [at 11.4 µM]
Cc1ncc(COP(=O)(O)O)c(C)c1O -9.44% [at 11.4 µM]
CC1CN(C2CCN(C(=O)c3cccc(Cl)c3)CC2)CC(C)O1 (stereo not drawn) 20.4%
COC(=O)N1CCC2(CCN(C(=O)Nc3ccc(OC)cc3)CC2)CC1 14.5%

AC50, active:
Cc1cccc(CNc2ncncc2-c2ccccc2C)c1 0.398 µM
O=C(NNS(=O)(=O)c1cc(Cl)cc(Cl)c1)c1sccc1-n1cccc1 7.94 µM
CN(CCc1ccc(Cl)c(Cl)c1)CCN1CCCCCC1 10 µM
CC(C)C(=O)NCCc1nc2ccccc2n1CCCOc1ccc(Cl)cc1 11.2 µM
Cc1ccc(Cn2nc(C)c(NC(=O)c3cc(-c4ccco4)on3)c2C)cc1 2.24 µM
CN(CC(=O)N1CCN(c2ccccc2)CC1)S(=O)(=O)c1cnc[nH]1 11.2 µM
COC(=O)c1ccc(/C=N\NC(=O)c2ccc(C)cc2Cl)cc1 3.55 µM
CCN(CC)C(=O)Cn1cc(/C=C(\C#N)C(=O)N2CCN(c3ccccc3)CC2)c2ccccc21 0.891 µM
COC(=O)[C@H](C)[C@H]1C[C@]1(C)[C@H](NC(=O)OCc1ccccc1)c1ccccc1 7.94 µM
COc1ccccc1CNc1cc(-c2cccc(NS(C)(=O)=O)c2)ncn1 5.01 µM
Cn1c(C(=O)Nc2ccccc2)cc2sccc21 25.1 µM
COc1ccc(CNc2ncncc2-c2ccccc2C(F)(F)F)c(OC)c1 0.316 µM
O=C(NCc1cccnc1)/C(=C/c1ccc(-c2cccc(Cl)c2)o1)S(=O)(=O)c1ccccc1 0.501 µM
O=C(Nc1ccccc1C(=O)Nc1ccc2c(c1)OCO2)c1ccco1 1.26 µM
CCCCCOC(=O)c1c(N)n(CCOC)c2nc3ccccc3nc12 8.91 µM
COc1ccc(CNc2nc(-c3ccccc3CN(C)C)nc3ccccc23)c(OC)c1 7.94 µM
COc1ccc2c(c1)Cc1cc(N=[N+]([O-])c3ccc4c(c3)Cc3cc(OC)ccc3-4)ccc1-2 5.01 µM
Nc1ccc(N2C(=O)c3ccccc3C2=O)c(Cl)c1 15.8 µM
O=[N+]([O-])c1ccccc1N/N=C/c1c[nH]c2ccccc12 25.1 µM
COC(=O)c1sccc1NC(=O)CSc1cc(Cl)ccc1Cl 22.4 µM
COc1cccc(CNc2ccc3nc(-c4ccc(N)cc4)c(OC)n3n2)c1 5.01 µM
